Reference: PubChem BioAssay (NCI)
This is part of a sample that, as a whole, favours compounds with a hit. Of some 83,000 tested, about 20% had one in any assay.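 Single-concentration screen, 48 h exposure, 96-well plates. Endpoint: percent growth. Below 10 = active.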 A number with no mark means an inactive call. Activity calls are given as the source filed them.

Legend:
Assay in all cases: NCI-60 one-dose screen, 48 h (100 = growth as untreated, 0 = no growth, -100 = all killed)
Conditions in all cases: 10 µM unless noted
SK-MEL-2 melanoma = test system: SK-MEL-2 melanoma
EKVX NSCLC = test system: EKVX NSCLC
SN12C renal = test system: SN12C renal
UO-31 renal = test system: UO-31 renal
TK-10 renal = test system: TK-10 renal
ACHN renal = test system: ACHN renal
CAKI-1 renal = test system: CAKI-1 renal
A498 renal = test system: A498 renal
CCRF-CEM leukemia = test system: CCRF-CEM leukemia
MOLT-4 leukemia = test system: MOLT-4 leukemia
SR leukemia = test system: SR leukemia
RPMI-8226 leukemia = test system: RPMI-8226 leukemia
OVCAR-8 ovarian = test system: OVCAR-8 ovarian
OVCAR-5 ovarian = test system: OVCAR-5 ovarian
OVCAR-4 ovarian = test system: OVCAR-4 ovarian
SK-OV-3 ovarian = test system: SK-OV-3 ovarian
IGROV1 ovarian = test system: IGROV1 ovarian
OVCAR-3 ovarian = test system: OVCAR-3 ovarian
HS 578T breast = test system: HS 578T breast
NCI/ADR-RES ovarian = test system: NCI/ADR-RES ovarian

Structure (SMILES) | growth (SK-MEL-2 melanoma) | growth (EKVX NSCLC) | growth (SN12C renal) | growth (UO-31 renal) | growth (TK-10 renal) | growth (ACHN renal) | growth (CAKI-1 renal) | growth (A498 renal) | growth (CCRF-CEM leukemia) | growth (MOLT-4 leukemia) | growth (SR leukemia) | growth (RPMI-8226 leukemia) | growth (OVCAR-8 ovarian) | growth (OVCAR-5 ovarian) | growth (OVCAR-4 ovarian) | growth (SK-OV-3 ovarian) | growth (IGROV1 ovarian) | growth (OVCAR-3 ovarian) | growth (HS 578T breast) | growth (NCI/ADR-RES ovarian)
CCS/C(Nc1ccccc1)=C(\C#N)C(=O)N/N=C/c1ccc(Cl)cc1Cl | 28.3% | 47.4% | 34.5% | 41.9% | 56.7% | 38.2% | 31.5% | -2.1% (active) | 9.86% (active) | 18.3% | 19.5% | 9.68% (active) | 28.6% | 72.5% | 56.5% | 15.5% | 49.1% | 1.46% (active) | -6.44% (active) | 10.8%
O=Nc1c(-c2c(O)[nH]c3ncccc23)[nH]c2ccccc12 | 14.7% | 35.5% | 72.8% | 10.6% | 40.3% | 22.6% | 12.4% | -11.7% (active) | 64.8% | 40.8% | 32.8% | 69.5% | 79.6% | 67.7% | 66.7% | 6.5% (active) | -25.3% (active) | 69.3% | -9.72% (active) | 71.8%
CN([O-])c1nc(N(C)[O-])nc(N2CCOCC2)n1.CN([O-])c1nc(N(C)[OH2+])nc(N2CCOCC2)n1.[Fe+3] | 84.9% [100 µM] | 14.5% [100 µM] | 99.9% [100 µM] | 72.3% [100 µM] | 110% [100 µM] | 82.8% [100 µM] | 85.8% [100 µM] | 109% [100 µM] | 11.7% [100 µM] | 30.3% [100 µM] | 67.3% [100 µM] | 81% [100 µM] | 85.6% [100 µM] | 110% [100 µM] | 120% [100 µM] | 110% [100 µM] | 112% [100 µM] | 60% [100 µM] | 98.2% [100 µM] | 104% [100 µM]
NC(=O)CCC(C(=O)O)N1C(=O)c2ccc(O)cc2C1=O (stereo not given) | 97% | 101% | 108% | 93.1% | 114% | 93.1% | 80% | 115% | 91.1% | 59.1% | 139% | 82.1% | 106% | 131% | 123% | -100% (active) | 105% | 97.6% | 107% | 132%
Cc1cc2c(O)c(-c3cccc(Cl)c3)c3sc(=O)oc3c2cc1C | 37.8% | 93.9% | 36.7% | 54.2% | 122% | 44.5% | 40.5% | 9.01% (active) | 44.8% | 45.8% | 18.6% | 12.1% | 41.9% | 106% | 13.4% | 59.4% | 41% | 18.6% | 48.2% | 56.3%
COC1=CC(c2ccc[nH]2)=N/C1=C\c1[nH]c(C)c(C(=O)OCc2ccccc2)c1C | -63.1% (active) | -33.5% (active) | -29.4% (active) | -87.9% (active) | -4.94% (active) | -86.1% (active) | -40.7% (active) | -37.7% (active) | 13.4% | -7.67% (active) | 9.69% (active) | -18% (active) | -26.6% (active) | -38.5% (active) | -36.5% (active) | 7.66% (active) | -33.1% (active) | -66% (active) | -37% (active) | 0.894% (active)
CC(C)(C)n1cc(-c2ccnc(NCCNS(=O)(=O)c3cccc(F)c3)c2)c(-c2ccccc2)n1 | 105% | 70.6% | 90.1% | 67% | 105% | 99.5% | 90.4% | 27.1% | 93.8% | 74.4% | 32.6% | 61% | 87.9% | 105% | 72.7% | 102% | 97.2% | 101% | 92.9% | 89.5%
COc1ccc(-c2nc(SCC(C)C)nc(N/N=C\c3ccc(F)cc3)c2C#N)cc1 | 104% | 93.9% | 78.6% | 67.2% | 81.5% | 30.3% | 91.1% | 74.4% | 82.3% | 88.2% | 46.7% | 98.2% | 96.3% | 95.6% | 8.96% (active) | 112% | 80.5% | 70.5% | 62.4% | 84.2%
